The source made the active and inactive calls. The calls were made as follows: active = hit-call score of the fitted dose curve at least 0.9, where 1 is the maximum; inconclusive = response in the unintended direction; inactive = score below 0.9.

Sequence of Peroxisome proliferator-activated receptor gamma (Homo sapiens) (P37231 whole entry, looked up, the tested form may be a part): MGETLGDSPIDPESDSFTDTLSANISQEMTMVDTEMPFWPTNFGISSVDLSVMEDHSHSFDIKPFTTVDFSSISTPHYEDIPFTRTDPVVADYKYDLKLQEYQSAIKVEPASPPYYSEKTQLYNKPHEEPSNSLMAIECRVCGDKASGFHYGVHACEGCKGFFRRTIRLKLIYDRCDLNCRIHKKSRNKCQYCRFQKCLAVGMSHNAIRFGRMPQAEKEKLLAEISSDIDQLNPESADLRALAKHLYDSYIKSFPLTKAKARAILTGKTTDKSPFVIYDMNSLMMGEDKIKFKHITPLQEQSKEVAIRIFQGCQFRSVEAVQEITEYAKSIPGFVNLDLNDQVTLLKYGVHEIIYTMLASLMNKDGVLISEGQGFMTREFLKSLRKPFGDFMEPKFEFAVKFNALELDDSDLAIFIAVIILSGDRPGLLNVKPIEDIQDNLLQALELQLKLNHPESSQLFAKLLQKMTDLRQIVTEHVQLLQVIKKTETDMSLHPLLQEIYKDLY

This test addresses Peroxisome proliferator-activated receptor gamma (Homo sapiens) (UniProt P37231). Kind of test: OT_PPARg_PPARgSRC1_1440: Odyssey Thera (OT) 24-hour Protein-Complementation Assay for Peroxisome Proliferator-activated Receptor Gamma/ SRC-1 Co-activator (AID 2283388).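 Also: nuclear to cytoplasmic ratio of reconstituted Venus YFP fluorescence in fixed imaged cells.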 Here is the method:
OT_PPARg_PPARgSRC1_1440 is a cell-based assay that uses HEK293T, a human kidney cell line, with measurements taken at 24 hours after chemical dosing in a 384-well plate.OT_PPARg_PPARgSRC1_1440 is one of one assay component(s) measured or calculated from the OT_PPARg_PPARgSRC1_1440 assay. It is designed to make measurements of protein fragment complementation, a form of binding reporter, as detected with fluorescence intensity signals by Protein-fragment Complementation technology.Data from the assay component OT_PPARg_PPARgSRC1_1440 was analyzed into 1 assay endpoint. This assay endpoint, OT_PPARg_PPARgSRC1_1440, was analyzed in the positive analysis fitting direction relative to DMSO as the negative control and baseline of activity. Using a type of binding reporter, measures of receptor for gain-of-signal activity can be used to understand the binding at the pathway-level as they relate to the gene PPARG. Furthermore, this assay endpoint can be referred to as a primary readout, because the performed assay has only produced 1 assay endpoint. To generalize the intended target to other relatable targets, this assay endpoint is annotated to the nuclear receptor intended target family, where the subfamily is non-steroidal.
The OT PPARg/SRC-1 assay assessed receptor-chemical interactions using a rapidly maturing, intensely fluorescent mutant of YFP known as Venus, rationally dissected into two separate fragments. The fragments were obtained as follows: first, fragments coding for YFP1 and YFP2 (corresponding to amino acid residues 1-158 and 159-239 of the full length YFP, respectively) were generated by oligonucleotide synthesis (Blue Heron Biotechnology), and then PCR mutagenesis was used to generate the mutant fragments IFP1 and IFP2. Fusion constructs were transfected into HEK293T cells with a (Gly4Ser)2 linker between the PPARg/SRC-1 and YFP fragment genes to facilitate complementation when interacting proteins bring fragments into close proximity. The construct is transiently transfected in HEK293T cells 48 hours prior to treatment with test compounds. Cells are seeded into optical quality 384-well poly-D-lysine coated plates in MEM alpha medium (Invitrogen) supplemented with 10 percent FBS (Gemini Bio-Products) 1 percent penicillin and 1 percent streptomycin, and grown in 37C incubator equilibrated to 5 percent CO2. Cells are allowed to adhere for 24 hours prior to treatment with compounds of interest or controls for 24 hours. Cells are fixed in 4 percent formaldehyde and stained with Draq5 (BioStatus) to identify cells and subcellular compartment boundaries prior to signal detection. 8 Images per well were acquired on an Evotec Opera at 2 wavelengths (488 and 635nm), and the ratio of fluorescence in the nucleus relative to fluorescence in the cytoplasm (N/C Ratio) in the 488nm channel was calculated for a minimum of 350 cells per image.
Consider `N#CSCSc1nc2ccccc2s1`, for which the compound was classed as inactive. As to `CCCCOCCOCCOCc1cc2c(cc1CCC)OCO2`, the compound was called inactive.

Consider `COC(=O)CSc1cc(N=c2sc(=O)n3n2CCCC3)c(F)cc1Cl`, for which the call was inactive. Next, `CCOC(=O)C(C)Oc1ccc(Oc2cnc3cc(Cl)ccc3n2)cc1` (stereo not given): “inactive”; `CCOC(=O)COc1cc(-n2ncc(C(F)(F)F)c(C)c2=O)c(F)cc1Cl`: “inactive”.

For `O=C(Nc1ccc([N+](=O)[O-])cc1Cl)c1cc(Cl)ccc1O`, the compound was classed as inactive. Regarding `CCCCC(CC)CN1C(=O)C2C3C=CC(C3)C2C1=O` (stereo not given), the outcome was inactive. Turning to `CCN(Cc1c(F)cccc1Cl)c1c([N+](=O)[O-])cc(C(F)(F)F)cc1[N+](=O)[O-]`, the compound was classed as inactive.

With `CCOC(=O)C(C)Oc1ccc(Oc2nc3ccc(Cl)cc3o2)cc1` (stereo not given), the compound was called inactive. Consider `COCCO`, for which the compound was called inactive. As to `C#CCOC(=O)[C@@H](C)Oc1ccc(Oc2ncc(Cl)cc2F)cc1`, the compound was called inactive. With `S=C([S-])NCCNC(=S)[S-].[Mn+2]`, the result was inactive. The entry for `CCCN(CCC)C(=O)SCC` is “inactive”. Consider `CC(C)(C)[C@@H](O)[C@@H](Cc1ccc(Cl)cc1)n1cncn1`, for which the outcome was inactive. Take `CCCN(CCC)c1c([N+](=O)[O-])cc(C(F)(F)F)c(N)c1[N+](=O)[O-]`: the compound was called inactive.

For `CC(=O)S[C@@H]1CC2=CC(=O)CC[C@]2(C)[C@H]2CC[C@@]3(C)[C@@H](CC[C@@]34CCC(=O)O4)[C@H]12`, the result was inactive. Turning to `CCCCOC(=O)C(C)Oc1ccc(Oc2ccc(C(F)(F)F)cn2)cc1` (stereo not given), the compound was called inactive.

With `C=CCOC(Cn1ccnc1)c1ccc(Cl)cc1Cl` (stereo not given), the compound was called inactive. In the case of `C#C[C@]1(O)CC[C@H]2[C@@H]3CCC4=CC(=O)CC[C@@H]4[C@H]3CC[C@@]21CC`, the result was inactive. As to `O=C(O)c1ccccc1`, the call was inactive. For the compound `O=C(O)C1(C(=O)Nc2ccc(Cl)cc2Cl)CC1`, the compound was called inactive. In the case of `CCCCCOC(=O)COc1cc(N2C(=O)C3=C(CCCC3)C2=O)c(F)cc1Cl`, the compound was called inactive. With `Cc1nn(C)c(Oc2ccccc2)c1C=NOCc1ccc(C(=O)OC(C)(C)C)cc1`, the outcome was inactive. In the case of `COC(=O)c1ccccc1C(=O)O`, the call was inactive. On to `N[C@@H](Cc1cc(I)c(Oc2ccc(O)c(I)c2)c(I)c1)C(=O)O`, for which the call was inactive. Take `C[C@]12C[C@H](O)[C@H]3[C@@H](CCC4=CC(=O)CC[C@@]43C)[C@@H]1CC[C@@H]2C(=O)CO`: the result was inactive. The entry for `CCCOC(=O)c1ccc(C(=O)OCCC)nc1` is “inactive”. Regarding `OB(O)O`, the compound was classed as inactive. Next, `O=C(c1ccc(O)cc1O)c1ccc(O)cc1O`: “inactive”; `CC(C)(c1ccc(O)cc1)c1ccc(O)cc1`: “inactive”; `CCCOC(=O)NCCCN(C)C`: “inactive”.

As to `CCC(C)OC(=O)N1CCCCC1CCO` (stereo not given), the compound was called inactive. As for `c1ccc(Nc2ccccc2)cc1`, the call was inactive. As for `COC(=O)c1ccc(I)cc1S(=O)(=O)NC(=O)Nc1nc(C)nc(OC)n1`, the result was inactive.

Regarding `CN(C)C(=O)Nc1ccc(Cl)c(Cl)c1`, the compound was classed as inactive. With `CSC(=O)c1cccc2nnsc12`, the compound was called inactive. The entry for `CC(C)CCCCCCc1ccc(O)cc1` is “inactive”; for `C[C@]12CC[C@@H]3c4ccc(O)cc4C[C@@H](CCCCCCCCCS(=O)CCCC(F)(F)C(F)(F)F)[C@H]3[C@@H]1CC[C@@H]2O` (stereo not given in full) it is “inactive”; for `c1ccc2[nH]c(-c3cscn3)nc2c1` it is “inactive”.

With `CC(=O)[C@H]1CC[C@H]2[C@@H]3CCC4=CC(=O)CC[C@]4(C)[C@H]3CC[C@]12C`, the result was inactive.

The values above are taken from PubChem BioAssay (EPA / NIEHS).
